The values below come from PubChem BioAssay (EPA / NIEHS).

A short description of assay [1]: ATG_CRE_CIS: Attagene CIS-FACTORIAL HepG2 Assay for human cAMP Responsive Element (CRE) binding protein 3 (AID 2282926). Conditions: HepG2 CRE cis-reporter, Attagene multiplexed mRNA; actives raise or lower the signal. The essentials: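 HepG2 cells transiently transfected with cis-element-driven multiple reporter transcription units; CRE reporter mRNA measured 24 h after dosing by RT-PCR, 6-FAM labelling, HpaI digestion and capillary electrophoresis. Bidirectional fit versus DMSO baseline.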

Assay [2] concerns the target CCAAT/enhancer-binding protein beta (Homo sapiens) (UniProt P17676). In words: ATG_C_EBP_CIS: Attagene CIS-FACTORIAL HepG2 Assay for human CCAAT/Enhancer Binding Protein (C/EBP) beta (AID 2282927). The settings on record: HepG2 Attagene cis-factorial transcription factor reporter; actives raise or lower the signal. In outline:
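RT-PCR/capillary electrophoresis fluorescence of reporter mRNA, 24 h post-dose, in HepG2 cells carrying transfected cis-promoter reporter units. Bidirectional curve fitting against DMSO baseline captures gain or loss of signal.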

A short description of assay [3]: ATG_CMV_CIS: Attagene CIS-FACTORIAL HepG2 Assay for human CMV (Internal Marker) (AID 2282928).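 Note: endpoint acts as a background internal control marker rather than a target.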 The settings on record: HepG2 CMV promoter reporter, transcription factor profiling; actives raise or lower the signal. The essentials: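 Endogenous transcription factor activity read in HepG2 via transfected cis-promoter reporter units. After 24 h dosing, reporter mRNA measured by RT-PCR/capillary electrophoresis; gain or loss of signal fit relative to DMSO.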

Assay [4] can be described thus: ATG_DR4_LXR_CIS: Attagene CIS-FACTORIAL HepG2 Assay for human Liver X Receptor (LXR), DR4 submotif (AID 2282929). Conditions: HepG2 Attagene DR4 cis-reporter, mRNA transcription; actives raise or lower the signal. The essentials:
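After transient transfection with multiplexed cis-promoter reporter units, HepG2 cells received test chemicals for 24 h. Reporter mRNA induction, detected by fluorescence after RT-PCR and capillary electrophoresis, was scored relative to DMSO.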

The nature of assay [5]: ATG_AP_1_CIS: Attagene CIS-FACTORIAL HepG2 Assay for human Activator Protein 1 (AP-1) (AID 2282931). Conditions: HepG2 Attagene cis-factorial AP-1 reporter mRNA; actives raise or lower the signal. The essentials:
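After 24 h incubation with test chemical, RNA from transfected HepG2 cells was reverse-transcribed, amplified, fluorescently labelled and digested before capillary electrophoresis. Reporters were driven by cis-regulatory promoters; activity fitted bidirectionally versus DMSO.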

A short description of assay [6]: ATG_BRE_CIS: Attagene CIS-FACTORIAL HepG2 Assay for human Bone Morphogenetic Protein (BMP) Response Element (BRE) (AID 2282933). The settings on record: HepG2 BMP response element reporter, Attagene transcription factor profiling; actives raise or lower the signal. In outline:
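Gain- or loss-of-signal was derived by bidirectional fitting against DMSO controls. The signal came from reporter mRNA, measured by RT-PCR and capillary electrophoresis, in HepG2 cells transiently carrying multiple reporter units and dosed for 24 h.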

Assay [7] in a line: ATG_E_Box_CIS: Attagene CIS-FACTORIAL HepG2 Assay for human Enhancer Box (E-box) (AID 2282936). The settings on record: HepG2 E-box cis-reporter transcription, actives raise or lower the signal. The essentials: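 HepG2 cells transiently transfected with multiplexed cis-element reporter units sensing endogenous transcription factor activity; 24 h compound exposure. Reporter mRNA measured by RT-PCR, 6-FAM primer extension, HpaI digestion and capillary electrophoresis; bidirectional fit versus DMSO.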

A short description of assay [8]: ATG_M_19_CIS: Attagene CIS-FACTORIAL HepG2 Assay for M19 Transcription Factor (Internal Marker) (AID 2282939). The settings on record: HepG2 Attagene CIS-FACTORIAL M19 internal marker reporter; actives raise or lower the signal. The essentials: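 Following a 24 h exposure, RNA from transfected HepG2 cells was reverse-transcribed, PCR-amplified with reporter-specific primers, end-labelled with 6-FAM and HpaI-digested before capillary separation. Values represent gain or loss versus DMSO.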

Assay [9] can be described thus: ATG_GATA_CIS: Attagene CIS-FACTORIAL HepG2 Assay for human GATA Binding Protein (AID 2282944). Conditions: HepG2 GATA cis-element reporter, Attagene multiplex mRNA; actives raise or lower the signal. In outline: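 DMSO serves as negative control and baseline for bidirectional fitting of reporter mRNA changes. HepG2 cells bearing transiently transfected cis-promoter reporters were exposed 24 h; transcripts detected via RT-PCR and capillary electrophoresis.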

Assay [10] in a line: ATG_ISRE_CIS: Attagene CIS-FACTORIAL HepG2 Assay for human Interferon Regulatory Factor 1 (IRF1) binding to an Interferon-Stimulated Response Element (ISRE) (AID 2282948). Conditions: HepG2 ISRE cis-reporter (Attagene), mRNA transcription readout; actives raise or lower the signal. The essentials:
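Transfected HepG2 (multiple reporter transcription units, cis elements) dosed 24 h. RNA → oligo(dT) RT → PCR → 6-FAM primer extension → HpaI → CE. DMSO = negative control/baseline.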

Assay [11] is described as follows: ATG_M_32_CIS: Attagene CIS-FACTORIAL HepG2 Assay for M32 Transcription Factor (Internal Marker) (AID 2282949).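 Note: background control marker of the multiplexed CIS panel rather than a real target.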 The settings on record: HepG2 Attagene cis-factorial M32 reporter, mRNA; actives raise or lower the signal. In outline:
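Internal background marker read-out: RT-PCR/capillary electrophoresis fluorescence of reporter transcripts from transiently transfected HepG2 cells after 24 h chemical exposure. Activity fitted bidirectionally relative to DMSO negative control.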

Assay [12] in a line: ATG_M_06_CIS: Attagene CIS-FACTORIAL HepG2 Assay for M06 Transcription Factor (Internal Marker) (AID 2282950). Conditions: HepG2 Attagene CIS-FACTORIAL M06 internal marker reporter; actives raise or lower the signal. The essentials: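 Fluorescence-labelled RT-PCR products from cis-promoter reporter units, cut with HpaI and resolved by capillary electrophoresis, give the signal. Cells are human HepG2, dosed for 24 h. Serves as background control, fitted relative to DMSO.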

A short description of assay [13]: ATG_MRE_CIS: Attagene CIS-FACTORIAL HepG2 Assay for human Metal Responsive Element (MRE) (AID 2282954). The settings on record: HepG2 MRE cis-reporter transcription, Attagene multiplex; actives raise or lower the signal. In outline:
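HepG2 cells transiently transfected with multiple cis-element reporter units measure endogenous MTF1-driven transcription. After 24 h compound exposure, reporter mRNA is quantified by RT-PCR with 6-FAM labelling, HpaI digestion and capillary electrophoresis; bidirectional fits versus DMSO.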

In assay [14] the target is Paired box protein Pax-6 (Homo sapiens) (UniProt P26367). In words: ATG_Pax6_CIS: Attagene CIS-FACTORIAL HepG2 Assay for human Paired Box 6 (PAX6) (AID 2282956). Conditions: HepG2 CIS-FACTORIAL PAX6 reporter transcription, RNA readout; actives raise or lower the signal. In outline: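 Transient MRTU transfection of HepG2 → compound exposure 24 h → TriZol RNA, oligo(dT) RT → PCR, 6-FAM primer extension, HpaI cut → capillary electrophoresis; activity fitted both directions against DMSO.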
Sequence of Paired box protein Pax-6 (Homo sapiens) (P26367 whole entry, looked up): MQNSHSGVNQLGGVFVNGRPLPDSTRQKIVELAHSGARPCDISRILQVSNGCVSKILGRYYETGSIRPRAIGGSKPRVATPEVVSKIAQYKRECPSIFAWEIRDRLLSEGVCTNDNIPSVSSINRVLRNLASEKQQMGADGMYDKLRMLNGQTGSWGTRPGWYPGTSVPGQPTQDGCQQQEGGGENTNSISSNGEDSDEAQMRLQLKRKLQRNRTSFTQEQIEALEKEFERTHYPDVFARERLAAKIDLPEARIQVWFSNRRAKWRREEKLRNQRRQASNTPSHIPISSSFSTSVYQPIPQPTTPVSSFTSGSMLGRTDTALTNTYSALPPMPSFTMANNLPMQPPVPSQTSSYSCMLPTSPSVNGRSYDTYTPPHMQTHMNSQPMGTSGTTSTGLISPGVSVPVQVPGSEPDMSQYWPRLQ

Assay [15] is described as follows: ATG_PXRE_CIS: Attagene CIS-FACTORIAL HepG2 Assay for human Pregnane X Receptor Element (PXRE) (AID 2282957). The settings on record: HepG2 Attagene CIS-FACTORIAL PXRE reporter, mRNA; actives raise or lower the signal. In outline: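 HepG2 cells transiently transfected with cis-element-driven multiplexed reporter units; after 24 h chemical exposure, reporter mRNA measured by RT-PCR, 6-FAM labelling, HpaI digestion and capillary electrophoresis. Bidirectional fitting relative to DMSO.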

Assay [16] can be described thus: ATG_Sox_CIS: Attagene CIS-FACTORIAL HepG2 Assay for human SRY-box transcription factor (SOX) (AID 2282960). Conditions: HepG2 Attagene cis-factorial SOX reporter, mRNA; actives raise or lower the signal. In outline: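 Using transiently transfected HepG2 cells, reporter transcription driven by cis elements was assessed 24 h after dosing. Signal was fluorescence of capillary-separated RT-PCR products, with DMSO defining baseline activity.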

Assay [17] concerns the target Transcription factor Sp1 (Homo sapiens) (UniProt P08047). In words: ATG_Sp1_CIS: Attagene CIS-FACTORIAL HepG2 Assay for human Specificity Protein 1 (Sp1) (AID 2282961). The settings on record: HepG2 Sp1 cis-reporter transcription, actives raise or lower the signal. The essentials:
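After transient transfection of HepG2 cells with cis-promoter reporter units and 24 h chemical treatment, reporter transcripts were quantified by RT-PCR and capillary electrophoresis fluorescence. Gain- and loss-of-signal fitted against DMSO.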

Assay [18] is described as follows: ATG_TA_CIS: Attagene CIS-FACTORIAL HepG2 Assay for human TA Basal Promoter (AID 2282964). The settings on record: HepG2 Attagene CIS-factorial TA basal promoter reporter; actives raise or lower the signal. The essentials: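 Multiplexed mRNA reporter assay, HepG2, 24 h. Reporter cDNA amplified, 6-FAM primer-extended, HpaI-cut, CE-sized; DMSO = negative control and baseline.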

A short description of assay [19]: ATG_TCF_b_cat_CIS: Attagene CIS-FACTORIAL HepG2 Assay for human T-Cell-Factor with beta-catenin (TCF/b-cat) (AID 2282965). Conditions: HepG2 TCF/beta-catenin cis-reporter transcription, actives raise or lower the signal. In outline: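 HepG2 cells transiently transfected with multiple cis-promoter-regulated reporter transcription units, so endogenous transcription factor activity is measured. Reporter mRNA read 24 hours after dosing by RT-PCR, fluorescent labelling and capillary electrophoresis; bidirectional fitting against DMSO.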

A short description of assay [20]: ATG_TAL_CIS: Attagene CIS-FACTORIAL HepG2 Assay for human TAL Basal Promoter (AID 2282966).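 Note: background control endpoint measuring basal TAL promoter reporter mRNA not a specific factor.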 The settings on record: HepG2 Attagene cis-factorial TAL promoter reporter; actives raise or lower the signal. The essentials: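 HepG2 cells transiently transfected with multiplexed cis-promoter reporter units, dosed 24 h. Reporter mRNA quantified by RT-PCR, 6-FAM labelling, HpaI digestion and capillary electrophoresis; TAL basal promoter serves as background control, fitted bidirectionally versus DMSO.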

The structures appear in SMILES notation. Activity calls are given as the source filed them. Rule for the calls: active = hit-call score of the fitted dose curve at least 0.9, where 1 is the maximum; inactive = score below 0.9.

Sequence of Transcription factor Sp1 (Homo sapiens) (P08047 whole entry, looked up): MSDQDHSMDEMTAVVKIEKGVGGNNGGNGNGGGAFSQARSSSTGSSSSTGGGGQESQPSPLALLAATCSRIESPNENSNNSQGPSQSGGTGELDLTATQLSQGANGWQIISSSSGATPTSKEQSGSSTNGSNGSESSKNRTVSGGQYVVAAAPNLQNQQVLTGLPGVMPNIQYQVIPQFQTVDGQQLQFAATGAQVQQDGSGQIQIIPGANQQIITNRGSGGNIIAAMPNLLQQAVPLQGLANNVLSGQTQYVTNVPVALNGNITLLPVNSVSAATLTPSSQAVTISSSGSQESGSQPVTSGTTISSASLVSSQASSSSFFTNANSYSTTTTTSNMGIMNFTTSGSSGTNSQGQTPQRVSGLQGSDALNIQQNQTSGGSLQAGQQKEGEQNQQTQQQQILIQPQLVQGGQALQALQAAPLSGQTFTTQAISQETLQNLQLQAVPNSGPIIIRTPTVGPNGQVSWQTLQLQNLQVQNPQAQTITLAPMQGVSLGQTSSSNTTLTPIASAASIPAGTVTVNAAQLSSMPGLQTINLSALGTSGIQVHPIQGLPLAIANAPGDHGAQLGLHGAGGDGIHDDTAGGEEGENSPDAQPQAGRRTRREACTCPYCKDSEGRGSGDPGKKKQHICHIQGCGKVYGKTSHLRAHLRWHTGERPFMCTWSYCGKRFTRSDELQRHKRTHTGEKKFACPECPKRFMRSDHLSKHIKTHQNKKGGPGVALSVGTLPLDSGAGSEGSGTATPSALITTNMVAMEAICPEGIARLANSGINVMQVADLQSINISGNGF
Sequence of CCAAT/enhancer-binding protein beta (Homo sapiens) (P17676 whole entry, looked up): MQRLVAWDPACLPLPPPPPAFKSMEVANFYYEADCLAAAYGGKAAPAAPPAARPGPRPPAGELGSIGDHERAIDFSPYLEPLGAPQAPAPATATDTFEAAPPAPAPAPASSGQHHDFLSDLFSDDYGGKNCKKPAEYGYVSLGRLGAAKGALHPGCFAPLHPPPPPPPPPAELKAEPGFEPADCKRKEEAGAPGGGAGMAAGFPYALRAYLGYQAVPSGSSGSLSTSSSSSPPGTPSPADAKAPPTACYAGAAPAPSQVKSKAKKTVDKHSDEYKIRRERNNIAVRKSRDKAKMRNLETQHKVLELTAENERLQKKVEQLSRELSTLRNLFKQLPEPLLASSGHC

Regarding `Cc1cc(O)cc(C)c1Cl`, the AC50 (usually the concentration giving half of the maximal activity seen) is 79 µM (active) in [1], 37.3 µM (active) in assay [3], 65.4 µM (active) in [4] and 109 µM (active) in assay [17]. Besides, the outcome in [2], in [5], in assay [6], in [7], in assay [8] and in assay [9] was inactive. For the same molecule, the molecule was called inactive in assay [10], in assay [11], in [12], in assay [13], in assay [14] and in assay [15]. Also, the result in assay [16], in assay [18], in [19] and in assay [20] was inactive.
As for `CCc1cc(C(N)=S)ccn1`, the molecule was classed as inactive in assay [1], in [2], in [3], in assay [4], in assay [5] and in [6]. Also, the result in [7], in [8], in [9], in [10], in assay [11] and in assay [12] was inactive. The result in assay [13], in [14], in assay [16], in [17], in [18] and in assay [19] was inactive. The outcome in assay [20] was inactive. In assay [15], the AC50 is 157 µM (active).
As for `CCC(C)C1N=C(C)C(C)S1` (stereo not given), the result in assay [1], in [2], in [3], in [4], in [5] and in [6] was inactive. The result in assay [7], in assay [8], in assay [9], in assay [10], in assay [11] and in assay [12] was inactive. Besides, the outcome in assay [13], in assay [14], in assay [16], in assay [17], in [18] and in [19] was inactive. Moreover, the call in assay [20] was inactive. For the same molecule, the AC50 in assay [15] is 3.25 µM (active).
As for `C/C=C(\C)C(=O)OCC/C=C\CC`, the outcome in assay [1], in assay [2], in [3], in assay [4], in assay [5] and in assay [6] was inactive. Also, the result in assay [7], in assay [8], in [9], in [10], in assay [11] and in [12] was inactive. Moreover, the molecule was called inactive in assay [13], in [14], in assay [15], in assay [16], in assay [17] and in [18]. The result in assay [19] and in [20] was inactive.
Turning to `CC(=O)CCc1ccccc1`, the outcome in assay [1], in assay [2], in assay [3], in assay [4], in [5] and in [6] was inactive. Further, the result in assay [7], in assay [8], in [9], in assay [10], in assay [11] and in assay [12] was inactive. In addition, the result in [13], in assay [14], in [15], in assay [16], in assay [17] and in [18] was inactive. The molecule was classed as inactive in assay [19] and in [20].
`CCCCCCCC#N`: the molecule was called inactive in [1], in assay [2], in assay [3], in [4], in assay [5] and in assay [6]. The result in [7], in assay [8], in [9], in [10], in assay [11] and in [12] was inactive. For the same molecule, the outcome in [13], in assay [14], in assay [15], in [16], in assay [17] and in [18] was inactive. Also, the result in assay [19] and in assay [20] was inactive.
Consider `NC(=O)c1ccc(N)cc1`, for which the molecule was called inactive in assay [1], in assay [2], in assay [3], in assay [4], in assay [5] and in assay [6]. In addition, the result in assay [7], in assay [8], in assay [9], in assay [10], in assay [11] and in [12] was inactive. Further, the molecule was called inactive in [13], in assay [14], in assay [15], in [16], in [17] and in [18]. Also, the molecule was called inactive in [19] and in assay [20].
